Reference: PubChem BioAssay (NCATS)
Inconclusive results are not listed. Activity calls are given as the source filed them. The call rests on the fitted dose curve; in most records, active means well fitted inhibition curve with a large enough effect; inconclusive means small, poorly fitted or top-dose-only effect; inactive means flat fitted curve, though single readings scatter.

Key:
[1] = tested on: CRL-7250; experiment: Cytotoxic Profiling of Annotated Libraries Using Quantitative High-Throughput Screening (AID 1296008); settings: Five cell lines viability, CellTiter-Glo ATP luminescence, 48-72 h; max response: active compounds read low; on max response: on the % scale 0 is the no-effect control and ±100 the full control effect
How it was run: (§1)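 Cells exposed to compounds for 48 or 72 hr at 37 degrees Celsius. Viability read as ATP-coupled luminescence with CellTiter-Glo after 10 min at room temperature.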

[2] = tested on: HEK293; experiment: as above; settings: Five cell lines viability, CellTiter-Glo ATP luminescence, 48-72 h; max response: active compounds read low
How it was run: as §1

[3] = tested on: HaCat; experiment: as above; settings: Five cell lines viability, CellTiter-Glo ATP luminescence, 48-72 h; max response: active compounds read low
How it was run: as §1

[4] = tested on: KB-3-1; experiment: as above; settings: Five cell lines viability, CellTiter-Glo ATP luminescence, 48-72 h; max response: active compounds read low
How it was run: as §1

[5] = tested on: NIH3T3; experiment: as above; settings: Five cell lines viability, CellTiter-Glo ATP luminescence, 48-72 h; max response: active compounds read low
How it was run: as §1

[6] = tested on: NIH3T3; experiment: qHTS assay to identify novel small-molecules to repurpose for Merkel cell carcinoma treatment (AID 1296009); settings: MCC and control cell lines, CellTiter-Glo viability, 72 h; at 44.8 µM (top of the series) unless noted
How it was run: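 Cells were incubated with compound for 72 hr at 37 degree celsius before CellTiter-Glo addition. Luminescence was normalized with no-cell wells as full cytotoxicity and DMSO as baseline.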

Measured: max response
Further: nearly all actives have a fitted effect of over 60% in size.

Cc1ccccc1N1CCN(S(=O)(=O)C[C@]23CC[C@H](C[C@@H]2NC(=O)[C@@H](N)CCS(C)(=O)=O)C3(C)C)CC1
inactive: [1] 1.21% | [2] 4.97% | [3] 0.627% | [4] 5.94% | [5] | [6]

COc1ccc(O[C@@H]2O[C@H](CO)[C@@H](O)[C@H](O)[C@H]2O)cc1OC
inactive: [1] | [2] 3.27% | [3] -16.7% | [4] | [5] | [6]

O=C(C[C@@H]1C(C(=O)O)=CO[C@@H](O[C@@H]2O[C@H](CO)[C@@H](O)[C@H](O)[C@H]2O)/C1=C\CO)OCCc1ccc(O)cc1
inactive: [1] 1.31% | [2] 1.44% | [3] -0.66% | [4] | [5] | [6] inactive [at 17.4 µM]

CN1C(=O)N(c2cc(Cl)cc(Cl)c2)C(=O)[C@@]1(C)Cc1ccc(Br)cc1
inactive: [1] -11.1% | [2] -15.8% | [3] -27.7% | [4] 3.14% | [5] | [6]

Nc1nc2c(nc(Sc3ccc(Cl)cc3)n2[C@@H]2O[C@@H]3COP(=O)(O)O[C@H]3[C@H]2O)c(=O)[nH]1
inactive: [1] 1.71% | [2] 1.54% | [3] -3.37% | [4] | [5] | [6]

C=C1CCC2C(C)(C(=O)OC)CCCC2(C)C1CCC1=CCOC1=O (stereo unspecified)
inactive: [1] 3.38% | [2] 2.4% | [3] 1% | [4] | [5] | [6]

CC1(C)C=Cc2c(ccc3c2[N+]([O-])=C2C3(O)CC34NC(=O)C5(CCCN5C3=O)CC4C2(C)C)O1 (stereo unspecified)
inactive: [1] -1.3% | [2] -1.32% | [3] -0.0821% | [4] | [5] | [6] inactive [at 17.4 µM]

C=CC(C)(O)CCC1C(C)(O)CCC2C(C)(C)CCCC21C (stereo unspecified)
inactive: [1] -9.7% | [2] -3.72% | [3] 3.9% | [4] 9.64% | [5] | [6]

CC(C)(CC(=O)N1CCCC1)NCC(=O)N1C[C@@H](F)C[C@H]1C#N
inactive: [1] -2.43% | [2] -0.937% | [3] -28% | [4] 1.01% | [5] | [6]

CC(C)=CCC[C@](C)(O[C@@H]1O[C@H](CO)[C@@H](O)[C@H](O)[C@H]1O)[C@H]1CC[C@]2(C)[C@@H]1[C@H](O)CC1[C@@]3(C)CC[C@H](O)C(C)(C)C3[C@@H](O[C@@H]3O[C@H](CO)[C@@H](O)[C@H](O)[C@H]3O[C@@H]3O[C@@H](C)[C@H](O)[C@@H](O)[C@H]3O)C[C@]12C (stereo partly specified)
inactive: [1] -1.6% | [2] -1.21% | [3] -12.1% | [4] 8.47% | [5] | [6] inactive [at 9.27 µM]

C[C@@H]1[C@H](O)[C@@H]2OC(=O)C3=C2[C@H](CCC3)[C@@]12C[C@@H](c1ccoc1)OC2=O
inactive: [1] 4.91% | [2] -1.21% | [3] -22.1% | [4] | [5] | [6]

CC1(C)CC[C@]2(C(=O)O)CC[C@]3(C)C(=CCC4[C@@]5(C)CC[C@H](O[C@@H]6O[C@H](C(=O)O)[C@@H](O)[C@H](O)[C@H]6O)C(C)(C)C5CC[C@]43C)C2C1 (stereo partly specified)
inactive: [1] -10.5% | [2] -9.32% | [3] -12.1% | [4] 4.15% | [5] | [6] inactive [at 17.4 µM]

Cc1c(O)cc2c(c1O)COC1(O)CCCOC21 (stereo unspecified)
inactive: [1] -4.56% | [2] -1.54% | [3] -19.1% | [4] | [5] | [6]

CC1=CCC2C(C)(C)CCCC2(C)C1CC12OC1C(O)C(CO)=CC2O (stereo unspecified)
inactive: [1] 3.52% | [2] -6.22% | [3] -4.23% | [4] 9.42% | [5] | [6]

O=C(/C=C/c1ccc(O)cc1)O[C@@H]1C[C@@](O)(C(=O)O)C[C@@H](O)[C@@H]1O
inactive: [1] -19.8% | [2] -2.92% | [3] -16.3% | [4] 5.75% | [5] | [6]

COc1cc([C@@H](O[C@@H]2O[C@H](CO)[C@@H](O)[C@H](O)[C@H]2O)[C@@H]2CO[C@H](c3ccc(O)c(OC)c3)[C@H]2CO)ccc1O
inactive: [1] | [2] 2.55% | [3] 0.823% | [4] -3.03% | [5] | [6] inactive [at 17.4 µM]
